Drawing on PubChem BioAssay (EPA / NIEHS), this text covers AC50 and outcome for six compounds.

More than one record can exist for a structure, and the calls need not agree. Activity calls are given as the source filed them. The calls were made as follows: active = hit-call score of the fitted dose curve at least 0.9, where 1 is the maximum; inactive = score below 0.9.

Read-out in assay [1]: Macrophage colony-stimulating factor (MCSF), CSF1 (gene 1435)
The experiment in a line: BSK_hDFCGF_MCSF: BioMAP Diversity Plus: hDFCGF Assay for Macrophage colony-stimulating factor (MCSF) Biomarker Activity (AID 2283060). Particulars: primary human foreskin fibroblasts; actives raise or lower the signal. In outline: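 Human foreskin primary fibroblasts were treated with test chemical for 24 h, and M-CSF was then measured by ELISA. Data were fitted bidirectionally against DMSO as the negative control and activity baseline.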

A short description of assay [2]: BSK_hDFCGF_SRB: Viability Assessment in the BioMAP Diversity Plus: hDFCGF Assay (AID 2283061).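 Also: cells exposed to compound for 24 h before the read.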 The settings on record: primary human foreskin fibroblasts. In outline: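 Human foreskin primary fibroblasts were treated with compound and assessed 24 h after dosing. Total protein was measured by sulforhodamine B staining (0.1% SRB after 10% TCA fixation, 560 nm read) as a cytotoxicity marker, with bidirectional fitting against DMSO baseline.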

Read-out in assay [3]: TIMP metallopeptidase inhibitor 1 (TIMP1), TIMP1 (gene 7076)
As to the kind of experiment: BSK_hDFCGF_TIMP1: BioMAP Diversity Plus: hDFCGF Assay for TIMP metallopeptidase inhibitor 1 (TIMP1) Biomarker Activity (AID 2283062). The settings on record: primary human foreskin fibroblasts; actives raise or lower the signal. The gist of the method:
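Primary human foreskin fibroblasts in the hDFCGF system were dosed with compound for 24 h, then TIMP-1 was measured by ELISA. Activity was fitted bidirectionally relative to DMSO control; parallel SRB staining assessed cytotoxicity.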

Read-out in assay [4]: Monokine induced gamma interferon (MIG), CXCL9 (gene 4283)
The experiment in a line: BSK_hDFCGF_MIG: BioMAP Diversity Plus: hDFCGF Assay for Monokine induced gamma interferon (MIG) Biomarker Activity (AID 2283063). The settings on record: primary human foreskin fibroblasts; actives raise or lower the signal. In outline:
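ELISA read-out of MIG from primary human dermal fibroblasts 24 h post-dosing. Gain or loss of signal fitted bidirectionally, DMSO as baseline.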

Read-out in assay [5]: Matrix Metallopeptidase 1 (MMP1), MMP1 (gene 4312)
The experiment in a line: BSK_hDFCGF_MMP1: BioMAP Diversity Plus: hDFCGF Assay for Matrix Metallopeptidase 1 (MMP1) Biomarker Activity (AID 2283064). Particulars: primary human foreskin fibroblasts; actives raise or lower the signal. In outline: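 hDFCGF primary fibroblasts (human foreskin); chemical added; 24 h; MMP1 by ELISA; bidirectional fit vs DMSO.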

Read-out in assay [6]: Vascular cell adhesion molecule 1 (VCAM1), VCAM1 (gene 7412)
The experiment in a line: BSK_hDFCGF_VCAM1: BioMAP Diversity Plus: hDFCGF Assay for Vascular cell adhesion molecule 1 (VCAM1) Biomarker Activity (AID 2283065). Particulars: primary human foreskin fibroblasts; actives raise or lower the signal. The gist of the method:
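Primary human foreskin fibroblasts (hDFCGF system) were dosed with chemical and VCAM-1 was measured by ELISA 24 h later. Bidirectional curve fitting used DMSO as negative control and activity baseline.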

Read-out in assay [7]: Plasminogen activator inhibitor-1 (PAI1), SERPINE1 (gene 5054)
As to the kind of experiment: BSK_hDFCGF_PAI1: BioMAP Diversity Plus: hDFCGF Assay for Plasminogen activator inhibitor-1 (PAI1) Biomarker Activity (AID 2283066). The settings on record: primary human foreskin fibroblasts; actives raise or lower the signal. The gist of the method: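 PAI-1 levels, determined by ELISA, served as the endpoint in human foreskin fibroblast cultures exposed to compound for 24 h, with DMSO as baseline.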

Read-out in assay [8]: Intercellular Adhesion Molecule 1 (ICAM1), ICAM1 (gene 3383)
The experiment in a line: BSK_KF3CT_ICAM1: BioMAP Diversity Plus: KF3CT Assay for Intercellular Adhesion Molecule 1 (ICAM1) Biomarker Activity (AID 2283067). Particulars: primary human keratinocytes with fibroblasts; actives raise or lower the signal. In outline:
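Human keratinocyte plus foreskin fibroblast primary co-culture was exposed to chemical for 24 h. ICAM-1 was then quantified by ELISA, and the data were fit bidirectionally against DMSO as the negative control and baseline.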

Read-out in assay [9]: Interferon-gamma inducible Protein 10 (IP10), CXCL10 (gene 3627)
The experiment in a line: BSK_KF3CT_IP10: BioMAP Diversity Plus: KF3CT Assay for Interferon-gamma inducible Protein 10 (IP10) Biomarker Activity (AID 2283068). Particulars: primary human keratinocytes with fibroblasts; actives raise or lower the signal. In outline: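 ELISA read-out of IP-10 after 24 h chemical dosing of human skin primary co-culture (keratinocytes, foreskin fibroblasts). Gain or loss of signal relative to DMSO, bidirectional curve fit.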

Assay [10] in a line: BSK_KF3CT_SRB: Viability Assessment in the BioMAP Diversity Plus: KF3CT Assay (AID 2283069).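 Also: fitted for both signal gain and loss against DMSO baseline.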 Particulars: primary human keratinocytes with fibroblasts. The gist of the method: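 Keratinocytes co-cultured with foreskin fibroblasts (human primary); chemical added, 24 h; fix 10% TCA, stain 0.1% SRB, A560. Bidirectional fit vs DMSO.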
Read-out in assay [11]: Interleukin-1 alpha (IL1a), IL1A (gene 3552)
The experiment in a line: BSK_KF3CT_IL1a: BioMAP Diversity Plus: KF3CT Assay for Interleukin-1 alpha (IL1a) Biomarker Activity (AID 2283070). The settings on record: primary human keratinocytes with fibroblasts; actives raise or lower the signal. The gist of the method:
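Chemicals were dosed onto co-cultured human keratinocytes and foreskin fibroblasts, IL-1a was quantified by ELISA at 24 h, and activity was fitted in both directions relative to DMSO controls.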

Read-out in assay [12]: TIMP metallopeptidase inhibitor 2 (TIMP2), TIMP2 (gene 7077)
The experiment in a line: BSK_KF3CT_TIMP2: BioMAP Diversity Plus: KF3CT Assay for TIMP metallopeptidase inhibitor 2 (TIMP2) Biomarker Activity (AID 2283071). Particulars: primary human keratinocytes with fibroblasts; actives raise or lower the signal. The gist of the method: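 Keratinocyte–fibroblast co-culture, 24 h exposure; TIMP-2 ELISA, DMSO-normalised bidirectional fit. Parallel SRB (0.1%, TCA-fixed, 560 nm) total-protein staining gauges cytotoxicity.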

Read-out in assay [13]: Transforming growth factor beta 1 (TGFb1), TGFB1 (gene 7040)
The experiment in a line: BSK_KF3CT_TGFb1: BioMAP Diversity Plus: KF3CT Assay for Transforming growth factor beta 1 (TGFb1) Biomarker Activity (AID 2283072). Particulars: primary human keratinocytes with fibroblasts; actives raise or lower the signal. In outline: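 Signal changes in either direction, relative to DMSO, define activity here. TGF-b1 is read by ELISA from a human keratinocyte-fibroblast co-culture 24 h post-dose.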

Read-out in assay [14]: C-C motif chemokine 2 (Homo sapiens) (UniProt P13500)
As to the kind of experiment: BSK_KF3CT_MCP1: BioMAP Diversity Plus: KF3CT Assay for Monocyte Chemoattractant Protein 1 (MCP1/CCL2) Biomarker Activity (AID 2283073). The settings on record: primary human keratinocytes with fibroblasts; actives raise or lower the signal. The gist of the method:
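Human keratinocyte plus foreskin fibroblast primary co-culture exposed to chemical for 24 h. MCP-1 levels measured by ELISA. Bidirectional curve fitting relative to DMSO negative control as baseline.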

Read-out in assay [15]: Matrix Metallopeptidase 9 (MMP9), MMP9 (gene 4318)
As to the kind of experiment: BSK_KF3CT_MMP9: BioMAP Diversity Plus: KF3CT Assay for Matrix Metallopeptidase 9 (MMP9) Biomarker Activity (AID 2283074). The settings on record: primary human keratinocytes with fibroblasts; actives raise or lower the signal. The gist of the method:
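Human keratinocyte/foreskin fibroblast co-culture; compound added; 24 h; MMP-9 by ELISA; bidirectional fit vs DMSO baseline.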

Read-out in assay [16]: urokinase plasminogen activator (uPA), PLAU (gene 5328)
As to the kind of experiment: BSK_KF3CT_uPA: BioMAP Diversity Plus: KF3CT Assay for urokinase plasminogen activator (uPA) Biomarker Activity (AID 2283075). Particulars: primary human keratinocytes with fibroblasts; actives raise or lower the signal. In outline:
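ELISA readout of uPA, analyzed for signal gain or loss relative to DMSO, from a human primary keratinocyte–foreskin fibroblast co-culture measured 24 h after chemical treatment.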

Read-out in assay [17]: CD40, CD40 (gene 958)
The experiment in a line: BSK_LPS_CD40: BioMAP Diversity Plus: LPS Assay for CD40 Biomarker Activity (AID 2283076). The settings on record: primary human HUVEC with PBMC; actives raise or lower the signal. The gist of the method: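 Primary human umbilical vein endothelial cells co-cultured with peripheral blood mononuclear cells, LPS-stimulated, were dosed with chemical and read 24 h later. CD40 levels were measured by ELISA and fitted bidirectionally against DMSO as negative control and baseline.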

Read-out in assay [18]: E-selectin (Homo sapiens) (UniProt P16581)
As to the kind of experiment: BSK_LPS_Eselectin: BioMAP Diversity Plus: LPS Assay for Eselectin Biomarker Activity (AID 2283077). The settings on record: primary human HUVEC with PBMC; actives raise or lower the signal. In outline: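 Human umbilical vein endothelial cells co-cultured with peripheral blood mononuclear cells under LPS stimulation; E-selectin measured by ELISA 24 h after chemical dosing. Activity fitted bidirectionally against DMSO as negative control and baseline.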

Read-out in assay [19]: Interleukin-8 (IL8), CXCL8 (gene 3576)
As to the kind of experiment: BSK_LPS_IL8: BioMAP Diversity Plus: LPS Assay for Interleukin-8 (IL8) Biomarker Activity (AID 2283078). The settings on record: primary human HUVEC with PBMC; actives raise or lower the signal. In outline: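 Human umbilical vein endothelial cells co-cultured with PBMC were stimulated with LPS; IL-8 levels were measured by ELISA 24 h after chemical dosing. Activity was fitted bidirectionally against DMSO as negative control and baseline.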

Assay [20] can be described thus: BSK_LPS_SRB: Viability Assessment in the BioMAP Diversity Plus: LPS Assay (AID 2283079).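 Also: total protein by sulforhodamine B absorbance as a cytotoxicity measure; measured one day after compound addition; fitted in both directions against DMSO so loss or gain of signal counts.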 Particulars: primary human HUVEC with PBMC. In outline:
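Human umbilical vein endothelial cells co-cultured with PBMC (LPS system) were dosed for 24 h. Total protein was stained with 0.1% sulforhodamine B after 10% TCA fixation, read at 560 nm, and fitted bidirectionally against DMSO baseline.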

E-selectin (Homo sapiens), sequence (P16581 whole entry, looked up): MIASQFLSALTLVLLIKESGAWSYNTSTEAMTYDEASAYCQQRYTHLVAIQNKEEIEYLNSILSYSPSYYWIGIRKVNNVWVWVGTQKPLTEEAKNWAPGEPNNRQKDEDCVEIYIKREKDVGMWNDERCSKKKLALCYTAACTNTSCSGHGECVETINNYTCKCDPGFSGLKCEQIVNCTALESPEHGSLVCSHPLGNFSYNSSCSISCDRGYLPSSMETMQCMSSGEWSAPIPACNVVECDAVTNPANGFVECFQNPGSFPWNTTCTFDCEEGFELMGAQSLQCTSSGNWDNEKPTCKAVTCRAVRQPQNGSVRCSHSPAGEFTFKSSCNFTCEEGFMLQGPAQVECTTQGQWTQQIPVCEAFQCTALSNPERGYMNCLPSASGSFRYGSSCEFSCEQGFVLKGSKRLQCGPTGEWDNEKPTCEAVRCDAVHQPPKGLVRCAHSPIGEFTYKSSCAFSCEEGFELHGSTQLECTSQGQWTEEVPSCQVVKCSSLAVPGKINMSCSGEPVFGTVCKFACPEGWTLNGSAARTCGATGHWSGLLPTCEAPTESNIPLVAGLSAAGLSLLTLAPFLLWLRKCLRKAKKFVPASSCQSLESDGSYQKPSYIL

For `O=P(Oc1ccccc1)(Oc1ccccc1)Oc1ccccc1`, the AC50 (commonly the concentration at which the activity in the assay is half-maximal) in [1] was 10.9 µM (active); in [7], 20 µM (active); in [17], 23.6 µM (active); in [19], 30.6 µM (active); in assay [20] it was 30.6 µM (active). For the same compound, the outcome in [2], in [3], in assay [4], in assay [5], in [6] and in assay [8] was inactive. Besides, the result in assay [9], in assay [10], in [11], in assay [12], in assay [13] and in [14] was inactive. Also, the result in assay [15], in assay [16] and in assay [18] was inactive.

Regarding `CC(C)(C)OOC(C)(C)C`, the result in assay [1], in [2], in assay [3], in assay [4], in [5] and in assay [6] was inactive. Also, the outcome in [7], in assay [8], in assay [9], in assay [10], in assay [11] and in assay [12] was inactive. In addition, the outcome in assay [13], in assay [14], in assay [15], in assay [17], in [18] and in assay [19] was inactive. In addition, in assay [20], the outcome was inactive.

For the compound `CN(C)C(=O)Cl`, the outcome in assay [1], in assay [2], in [3], in assay [4], in [5] and in assay [7] was inactive. Besides, the outcome in assay [8], in [9], in assay [10], in [11], in [12] and in assay [13] was inactive. Moreover, the result in assay [14], in assay [15], in assay [16], in assay [17], in assay [18] and in [19] was inactive. In addition, in assay [20], the outcome was inactive.

Consider `O=C(O)C(F)(F)C(F)(F)C(=O)O`, for which the result in assay [1], in assay [2], in [3], in [4], in [6] and in assay [7] was inactive. For the same compound, the result in assay [8], in assay [9], in assay [10], in [11], in [12] and in assay [14] was inactive. Moreover, the outcome in [15], in [17], in [18], in assay [19] and in [20] was inactive. The AC50 in [4] is 14.1 µM (active).

As to `ClC(Cl)c1ccccc1`, the outcome in assay [1], in assay [2], in assay [3], in [4], in assay [5] and in [6] was inactive. Further, the result in assay [7], in assay [8], in assay [9], in assay [10], in [11] and in [12] was inactive. The result in assay [13], in [14], in assay [15], in assay [16], in assay [17] and in assay [18] was inactive. Besides, the result in [19] and in assay [20] was inactive.

With `Nc1ccc(Cl)cc1`, the outcome in [1], in assay [2], in [3], in assay [4], in [5] and in [6] was inactive. Further, the result in assay [7], in assay [8], in [9], in assay [10], in assay [11] and in [12] was inactive. The result in assay [13], in assay [14], in [15], in [17], in [18] and in [19] was inactive. Also, the outcome in [20] was inactive.
